From PubChem BioAssay AID1159580 (chemical genetic matrix, 2015)
Several values for one entry are separate records, joined by “and”; a condition that tells them apart may be missing. Equal entries are not always repeated. Hit rate of the full screen: of about 5,500 compounds, about 2,000 (36%) were called active. Not shown: some 18% with an inconclusive outcome. No stated cut-off is given here; in the data, active means normalized growth mostly below about 0.91 (no sharp cut-off); inconclusive means no clear call, values can overlap the other calls; inactive means mostly above about 0.92. The list shows a part of the results.

Assay: chemical genetic growth profiling, strain panel (AID 1159580);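 further: tested at 20 µM; growth read once vehicle control cultures reached saturation at 30 °C; 1 = growth at the plate median or of vehicle wells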
Conditions: growth OD

Measured: normalized growth

C[N+](C)(C)CCOC(N)=O
inactive: S. cerevisiae deletion strains, locus YKL068W, stronger effect = lower value 0.981 | S. cerevisiae deletion strains, locus YKL085W, strain MDH1 (second series), stronger effect = lower value 0.969 | S. cerevisiae deletion strains, locus YKL085W, strain MDH1, stronger effect = lower value 0.969 | S. cerevisiae deletion strains, locus YKL160W, strain elf1, stronger effect = lower value 1.02 | S. cerevisiae deletion strains, locus YKL190W, strain CNB1, stronger effect = lower value 1 | S. cerevisiae deletion strains, locus YKR001C, strain vps1, stronger effect = lower value 0.991 | S. cerevisiae deletion strains, locus YKR026C, strain gcn3, stronger effect = lower value 0.988 | S. cerevisiae deletion strains, locus YKR091W, strain srl3, stronger effect = lower value 1 | S. cerevisiae deletion strains, locus YLL001W, strain dnm1, stronger effect = lower value 0.998 | S. cerevisiae deletion strains, locus YLL026W, stronger effect = lower value 1 | S. cerevisiae deletion strains, locus YLL041C, strain sdh2, stronger effect = lower value 1.01 | S. cerevisiae deletion strains, locus YLR027C, strain aat2, stronger effect = lower value 1.01 | S. cerevisiae deletion strains, locus YLR039C, strain RIC1, stronger effect = lower value 0.993 | S. cerevisiae deletion strains, locus YLR058C, strain SHM2, stronger effect = lower value 1 | S. cerevisiae deletion strains, locus YLR102C, strain apc9, stronger effect = lower value 0.986 | S. cerevisiae deletion strains, locus YLR113W, strain HOG1, stronger effect = lower value 0.959 | S. cerevisiae deletion strains, locus YLR221C, strain rsa3, stronger effect = lower value 1.01 | S. cerevisiae deletion strains, locus YLR258W, strain gsy2, stronger effect = lower value 1.02 | S. cerevisiae deletion strains, locus YLR262C, strain YPT6 (second series), stronger effect = lower value 1.02 | S. cerevisiae deletion strains, locus YLR262C, strain YPT6, stronger effect = lower value 0.991 | S. cerevisiae deletion strains, locus YLR268W, strain sec22, stronger effect = lower value 0.978 | S. cerevisiae deletion strains, locus YLR320W, strain mms22, stronger effect = lower value 1.03 | S. cerevisiae deletion strains, locus YLR330W, strain CHS5, stronger effect = lower value 1 | S. cerevisiae deletion strains, locus YLR342W, strain FKS1 (second series), stronger effect = lower value 1.12 | S. cerevisiae deletion strains, locus YLR342W, strain FKS1, stronger effect = lower value 1.01 | S. cerevisiae deletion strains, locus YLR357W, strain rsc2, stronger effect = lower value 1 | S. cerevisiae deletion strains, locus YLR370C, strain arc18, stronger effect = lower value 1.01 | S. cerevisiae deletion strains, locus YLR371W, strain rom2, stronger effect = lower value 0.97 | S. cerevisiae deletion strains, locus YLR384C, strain iki3, stronger effect = lower value 1.04 | S. cerevisiae deletion strains, locus YLR418C, strain cdc73, stronger effect = lower value 0.983 | S. cerevisiae deletion strains, locus YML016C, strain PPZ1, stronger effect = lower value 1.02 | S. cerevisiae deletion strains, locus YML032C, strain rad52, stronger effect = lower value 0.993 | S. cerevisiae deletion strains, locus YML120C, strain ndi1, stronger effect = lower value 1.02 | S. cerevisiae deletion strains, locus YML124C, strain tub3, stronger effect = lower value 0.974 | S. cerevisiae deletion strains, locus YMR058W, strain fet3, stronger effect = lower value 1.02 | S. cerevisiae deletion strains, locus YMR078C, strain ctf18, stronger effect = lower value 0.956 | S. cerevisiae deletion strains, locus YMR125W, strain sto1, stronger effect = lower value 1.03 | S. cerevisiae deletion strains, locus YMR129W, stronger effect = lower value 1.02 | S. cerevisiae deletion strains, locus YMR205C, strain PFK2, stronger effect = lower value 1.02 | S. cerevisiae deletion strains, locus YMR223W, strain ubp8, stronger effect = lower value 0.975 | S. cerevisiae deletion strains, locus YMR231W, strain pep5, stronger effect = lower value 1.02 | S. cerevisiae deletion strains, locus YMR263W, strain SAP30, stronger effect = lower value 1 and 0.986 | S. cerevisiae deletion strains, locus YMR307W, strain GAS1, stronger effect = lower value 1.16 | S. cerevisiae deletion strains, locus YNL067W, strain RPL9B, stronger effect = lower value 0.961 | S. cerevisiae deletion strains, locus YNL071W, strain lat1, stronger effect = lower value 1.01 | S. cerevisiae deletion strains, locus YNL128W, strain TEP1, stronger effect = lower value 0.971 | S. cerevisiae deletion strains, locus YNL153C, strain GIM3, stronger effect = lower value 0.963 | S. cerevisiae deletion strains, locus YNL175C, strain NOP13, stronger effect = lower value 0.973 | S. cerevisiae deletion strains, locus YNL183C, strain NPR1, stronger effect = lower value 0.938 | S. cerevisiae deletion strains, locus YNL197C, strain WHI3, stronger effect = lower value 0.991 | S. cerevisiae deletion strains, locus YNL209W, strain ssb2, stronger effect = lower value 1.01 | S. cerevisiae deletion strains, locus YNL224C, strain SQS1, stronger effect = lower value 0.991 | S. cerevisiae deletion strains, locus YNL233W, strain BNI4, stronger effect = lower value 0.99 | S. cerevisiae deletion strains, locus YNL248C, strain rpa49, stronger effect = lower value 1.03 | S. cerevisiae deletion strains, locus YNL250W, strain rad50, stronger effect = lower value 0.969 | S. cerevisiae deletion strains, locus YNL271C, strain bni1, stronger effect = lower value 0.979 | S. cerevisiae deletion strains, locus YNL298W, strain CLA4, stronger effect = lower value 0.977 | S. cerevisiae deletion strains, locus YNL307C, strain MCK1, stronger effect = lower value 0.982 | S. cerevisiae deletion strains, locus YNL322C, strain KRE1 (second series), stronger effect = lower value 1.02 | S. cerevisiae deletion strains, locus YNL322C, strain KRE1, stronger effect = lower value 0.989 | S. cerevisiae deletion strains, locus YNR049C, strain mso1, stronger effect = lower value 1.02 | S. cerevisiae deletion strains, locus YNR052C, strain pop2, stronger effect = lower value 0.97 | S. cerevisiae deletion strains, locus YOL012C, strain htz1 0.907 | S. cerevisiae deletion strains, locus YOL147C, strain pex11, stronger effect = lower value 0.978 | S. cerevisiae deletion strains, locus YOR001W, strain rrp6, stronger effect = lower value 1.03 | S. cerevisiae deletion strains, locus YOR061W, strain CKA2, stronger effect = lower value 1 | S. cerevisiae deletion strains, locus YOR069W, strain VPS5, stronger effect = lower value 1 | S. cerevisiae deletion strains, locus YOR070C, strain gyp1, stronger effect = lower value 1.01 | S. cerevisiae deletion strains, locus YOR080W, strain dia2, stronger effect = lower value 1.03 | S. cerevisiae deletion strains, locus YOR083W, strain WHI5 (second series), stronger effect = lower value 1.01 | S. cerevisiae deletion strains, locus YOR083W, strain WHI5, stronger effect = lower value 1.03 | S. cerevisiae deletion strains, locus YOR106W, strain vam3, stronger effect = lower value 1.01 | S. cerevisiae deletion strains, locus YOR136W, strain idh2, stronger effect = lower value 0.976 | S. cerevisiae deletion strains, locus YOR144C, strain elg1, stronger effect = lower value 0.982 | S. cerevisiae deletion strains, locus YOR184W, strain ser1, stronger effect = lower value 0.973 | S. cerevisiae deletion strains, locus YOR231W, strain MKK1, stronger effect = lower value 1 | S. cerevisiae deletion strains, locus YOR265W, strain rbl2, stronger effect = lower value 1.01 | S. cerevisiae deletion strains, locus YOR270C, strain vph1, stronger effect = lower value 1.05 | S. cerevisiae deletion strains, locus YOR290C, strain snf2, stronger effect = lower value 1.02 | S. cerevisiae deletion strains, locus YOR316C, strain cot1, stronger effect = lower value 0.976 | S. cerevisiae deletion strains, locus YPL051W, strain arl3, stronger effect = lower value 1.02 | S. cerevisiae deletion strains, locus YPL055C, strain LGE1, stronger effect = lower value 0.997 and 0.999 | S. cerevisiae deletion strains, locus YPL078C, strain atp4, stronger effect = lower value 1.01 | S. cerevisiae deletion strains, locus YPL106C, strain sse1, stronger effect = lower value 1.04 | S. cerevisiae deletion strains, locus YPL240C, strain hsp82, stronger effect = lower value 1.02 | S. cerevisiae deletion strains, locus YPL241C, strain CIN2, stronger effect = lower value 1.01 | S. cerevisiae deletion strains, locus YPL256C, strain CLN2, stronger effect = lower value 0.993 | S. cerevisiae deletion strains, locus YPR119W, strain clb2, stronger effect = lower value 0.973 | S. cerevisiae deletion strains, locus YPR141C, strain kar3, stronger effect = lower value 0.973 | S. cerevisiae deletion strains, locus YPR163C, strain tif3, stronger effect = lower value 0.985 | S. cerevisiae deletion strains, locus YPR167C, strain met16, stronger effect = lower value 0.975 | S. cerevisiae deletion strains, strain wtn01, stronger effect = lower value 1.01 | S. cerevisiae strains, strain wild type, stronger effect = lower value 1.01
